Experimental data as given in PubChem BioAssay.
For some of these results: Results with a measured potency or affinity are listed apart. Active and inactive are the calls of the source. Unless noted, the rule behind the calls is not given here.

What was measured:
[1] = antimalarial activity against Dd2 strain (AID 2302;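 active = growth inhibition above 50% at the single 2 µM test dose, taken to imply half-maximal potency below 2 µM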;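 note: 0% = DMSO untreated growth and 100% = chloroquine plus artemisinin killed control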); details: P. falciparum Dd2 in RBCs, LDH growth readout, 72 h; at 2 µM; stronger effect = higher value
[2] = HepG2 cytotoxicity, primary screen, cytotoxicity control for P. falciparum antimalarial project, cell-based, ATP luminescence (AID 2303;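 active = inhibition above 50%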;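 note: 0% = DMSO wells and 100% = digitonin-killed cells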); details: HepG2 viability, 24-48 h, at 10 µM, stronger effect = higher value
[3] = target: L-lactate dehydrogenase (Plasmodium falciparum (isolate CDC / Honduras)) (UniProt Q27743); experiment: PfLDH activity inhibition – cell lysate, 3D7 strain, counter-screen for P. falciparum growth inhibition project (AID 2304);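 note: 0% = vehicle and 100% = reference inhibitor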; details: P. falciparum 3D7 crude extract, LDH APAD/NBT absorbance; at 2 µM; stronger effect = higher value
[4] = inhibition of 3D7 malaria parasite growth – strain 3D7 (AID 2306);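 note: 0% = DMSO wells and 100% = chloroquine plus artemisinin control wells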; details: P. falciparum 3D7 erythrocytic growth, LDH absorbance, 72 h; at 2 µM; stronger effect = higher value
[5] = target: Calcium-dependent protein kinase 1 (Plasmodium falciparum (isolate 3D7)) (UniProt P62344); experiment: PfCDPK1 kinase inhibitors, biochemical, TCAMS library (AID 1159585; cut-off not given, nearly all actives have IC50 up to about 0.98 µM;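 note: inhibitors leave more ATP so luminescence rises with inhibition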); details: recombinant PfCDPK1, Kinase-Glo ATP depletion luminescence
[6] = target: Plasmodium falciparum protein kinase 6 (PK6, PF3D7_1337100) (UniProt Q8IDW1); experiment: PfPK6 kinase inhibitors, biochemical, TCAMS library (AID 1159586); details: recombinant PfPK6, Kinase-Glo ATP depletion luminescence
[7] = target: Protein kinase 7 (PK7), Plasmodium falciparum 3D7 (PF3D7_0213400) (UniProt Q7YTF7); experiment: inhibition of Plasmodium PK7 catalytic activity – biochemical, TCAMS antimalarial set, Kinase-Glo luminescence (AID 1159587); details: recombinant PfPK7, Kinase-Glo ATP depletion luminescence
[8] = target: Calcium-dependent protein kinase 4 (Plasmodium falciparum (isolate 3D7)) (UniProt Q8IBS5); experiment: PfCDPK4 kinase inhibitors, biochemical, TCAMS library (AID 1159588; cut-off not given, nearly all actives have IC50 up to about 0.91 µM); details: recombinant PfCDPK4, Kinase-Glo ATP depletion luminescence
Chain of Calcium-dependent protein kinase 4 (Plasmodium falciparum (isolate 3D7)) (Q8IBS5 whole entry, looked up): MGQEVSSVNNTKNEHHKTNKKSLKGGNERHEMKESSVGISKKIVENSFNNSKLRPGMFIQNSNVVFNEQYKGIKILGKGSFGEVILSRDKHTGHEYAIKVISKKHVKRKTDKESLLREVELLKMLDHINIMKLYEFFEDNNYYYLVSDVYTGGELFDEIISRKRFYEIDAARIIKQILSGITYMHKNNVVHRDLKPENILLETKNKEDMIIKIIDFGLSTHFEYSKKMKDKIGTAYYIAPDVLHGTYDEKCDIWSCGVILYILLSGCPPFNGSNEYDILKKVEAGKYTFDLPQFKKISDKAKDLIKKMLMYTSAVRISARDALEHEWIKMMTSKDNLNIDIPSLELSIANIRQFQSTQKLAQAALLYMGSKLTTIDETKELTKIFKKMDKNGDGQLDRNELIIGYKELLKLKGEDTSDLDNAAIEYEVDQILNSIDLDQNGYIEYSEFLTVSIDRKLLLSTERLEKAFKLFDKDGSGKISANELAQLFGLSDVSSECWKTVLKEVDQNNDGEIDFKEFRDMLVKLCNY

Chain of Calcium-dependent protein kinase 1 (Plasmodium falciparum (isolate 3D7)) (P62344 whole entry, looked up): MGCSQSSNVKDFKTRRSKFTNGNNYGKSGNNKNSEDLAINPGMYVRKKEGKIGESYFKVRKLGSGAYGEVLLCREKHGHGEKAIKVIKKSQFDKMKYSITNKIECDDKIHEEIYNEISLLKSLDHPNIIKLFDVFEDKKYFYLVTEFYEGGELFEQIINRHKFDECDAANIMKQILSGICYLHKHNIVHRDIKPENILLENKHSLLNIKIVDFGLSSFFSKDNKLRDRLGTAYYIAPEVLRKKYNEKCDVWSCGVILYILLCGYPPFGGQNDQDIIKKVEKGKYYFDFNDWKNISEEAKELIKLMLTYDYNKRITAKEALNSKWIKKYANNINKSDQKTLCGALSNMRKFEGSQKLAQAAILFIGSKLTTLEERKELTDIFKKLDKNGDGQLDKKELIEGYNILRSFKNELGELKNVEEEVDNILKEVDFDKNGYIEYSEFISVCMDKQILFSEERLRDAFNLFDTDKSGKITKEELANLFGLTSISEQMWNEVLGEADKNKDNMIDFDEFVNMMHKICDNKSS
Chain of Plasmodium falciparum protein kinase 6 (PK6, PF3D7_1337100) (Q8IDW1 1-305): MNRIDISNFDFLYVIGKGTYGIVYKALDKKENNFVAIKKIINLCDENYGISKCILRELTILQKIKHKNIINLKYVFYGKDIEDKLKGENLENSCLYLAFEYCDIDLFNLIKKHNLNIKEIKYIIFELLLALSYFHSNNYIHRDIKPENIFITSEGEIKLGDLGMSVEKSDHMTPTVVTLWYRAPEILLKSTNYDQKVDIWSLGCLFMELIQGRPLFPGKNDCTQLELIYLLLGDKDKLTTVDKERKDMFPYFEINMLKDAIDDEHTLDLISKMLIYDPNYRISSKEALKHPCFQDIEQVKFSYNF
Chain of L-lactate dehydrogenase (Plasmodium falciparum (isolate CDC / Honduras)) (Q27743 whole entry, looked up): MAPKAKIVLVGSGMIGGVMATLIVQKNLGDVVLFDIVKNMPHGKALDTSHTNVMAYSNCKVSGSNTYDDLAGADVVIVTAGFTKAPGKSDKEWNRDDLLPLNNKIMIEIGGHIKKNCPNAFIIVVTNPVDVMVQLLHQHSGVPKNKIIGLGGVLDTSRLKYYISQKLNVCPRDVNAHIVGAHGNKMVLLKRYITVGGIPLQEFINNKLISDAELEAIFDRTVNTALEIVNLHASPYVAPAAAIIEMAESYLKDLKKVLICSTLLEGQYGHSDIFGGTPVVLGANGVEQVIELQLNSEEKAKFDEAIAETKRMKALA
Chain of Protein kinase 7 (PK7), Plasmodium falciparum 3D7 (PF3D7_0213400) (Q7YTF7 1-343): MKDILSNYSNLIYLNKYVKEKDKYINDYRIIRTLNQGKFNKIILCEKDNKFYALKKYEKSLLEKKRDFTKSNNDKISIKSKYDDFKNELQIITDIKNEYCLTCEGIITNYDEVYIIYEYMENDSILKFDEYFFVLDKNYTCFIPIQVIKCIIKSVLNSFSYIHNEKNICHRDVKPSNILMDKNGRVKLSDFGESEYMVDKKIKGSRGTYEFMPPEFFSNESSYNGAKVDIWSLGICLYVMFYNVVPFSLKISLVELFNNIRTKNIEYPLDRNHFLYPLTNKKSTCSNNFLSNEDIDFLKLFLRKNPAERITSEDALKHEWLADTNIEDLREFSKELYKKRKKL

COC(=O)c1ccc(CC(C)NCC(O)c2ccc(C(O)CNC(C)Cc3ccc(C(=O)OC)cc3)cc2)cc1 (stereo not drawn)
active: growth inhibition [4] 88%
inactive: growth inhibition [1] 13% | inhibition [2] 24% | inhibition [3] 1% | outcome [5] | outcome [6] | outcome [7] | outcome [8]

CN(C)Cc1ccc(-c2cc3c(Nc4ccc(OCc5cccc(F)c5)c(Cl)c4)ncnc3s2)[nH]1
inactive: inhibition [2] 8% | inhibition [3] -1% | outcome [5] | outcome [6] | outcome [7] | outcome [8]
active: growth inhibition [1] 84% | growth inhibition [4] 100%

O=C(/C=C/c1ccc(Cl)c(Cl)c1)NCCCCCN1CCCN(C(=O)Nc2cc(F)cc(F)c2)CC1
inactive: growth inhibition [1] 1% | inhibition [2] 4% | inhibition [3] 0% | outcome [5] | outcome [6] | outcome [7] | outcome [8]
active: growth inhibition [4] 94%

Cc1nc(-c2nc(NCCc3cnccn3)ncc2-c2ccsc2)sc1C
active: growth inhibition [4] 98%
inactive: growth inhibition [1] 40% | inhibition [2] -7% | inhibition [3] 0% | outcome [5] | outcome [6] | outcome [7] | outcome [8]

CCOC(=O)N(C)/N=C/[C@H](CCc1ccccc1)NC(=O)[C@H](CC(C)C)NC(=O)c1cc2cccc(OC)c2o1
active: growth inhibition [1] 70% | growth inhibition [4] 86%
inactive: inhibition [2] 2% | inhibition [3] 1% | outcome [5] | outcome [6] | outcome [7] | outcome [8]

CCCCCCCN1CC[C@H](CC(=O)Nc2ccnc3ccc(OC)cc23)[C@@H](CC)C1
active: growth inhibition [1] 75% | growth inhibition [4] 101%
inactive: inhibition [2] 14% | inhibition [3] -4% | outcome [5] | outcome [6] | outcome [7] | outcome [8]

CC(C)(C)c1ccc(CN2CCCCC(NC(=O)c3cc(-c4cccc(F)c4)cs3)C2)cc1 (stereo not drawn)
active: growth inhibition [1] 84% | growth inhibition [4] 98%
inactive: inhibition [2] 8% | inhibition [3] -3% | outcome [5] | outcome [6] | outcome [7] | outcome [8]

CC(C)NCc1ccc(-c2cccc(-c3nc4ccc(C(F)(F)F)cc4[nH]3)c2)cc1
active: growth inhibition [1] 100% | growth inhibition [4] 101%
inactive: inhibition [2] 21% | inhibition [3] -5% | outcome [5] | outcome [6] | outcome [7] | outcome [8]

CC1(C)N=C(N)N=C(N)N1c1cccc(Cl)c1
inactive: inhibition [3] -1% | outcome [5] | outcome [6] | outcome [7] | outcome [8]
active: growth inhibition [1] 96% | inhibition [2] 69% | growth inhibition [4] 96%

CN(Cc1cc(C(F)(F)F)cc(C(F)(F)F)c1)C(=O)[C@H]1CNC[C@@H]1c1ccc(F)cc1
active: growth inhibition [4] 92%
inactive: growth inhibition [1] 4% | inhibition [2] 1% | inhibition [3] -5% | outcome [5] | outcome [6] | outcome [7] | outcome [8]

COc1ccc(Cl)cc1C(=O)Nc1ccc(-c2nc3ccccc3[nH]2)cc1
inactive: growth inhibition [1] 39% | inhibition [2] 42% | inhibition [3] -7% | outcome [5] | outcome [6] | outcome [7] | outcome [8]
active: growth inhibition [4] 92%

C[C@@H](NC(=O)c1nn(-c2ccc(Cl)cc2)c(=O)c2ccccc12)C(C)(C)C
inactive: growth inhibition [1] 20% | inhibition [2] 7% | inhibition [3] -2% | outcome [5] | outcome [6] | outcome [7] | outcome [8]
active: growth inhibition [4] 95%

COc1ccc2nccc([C@@H](O)CN3CCC(NCc4cc5oc(=O)[nH]c5cc4Cl)CC3)c2c1
inactive: inhibition [2] 1% | inhibition [3] -2% | outcome [5] | outcome [6] | outcome [7] | outcome [8]
active: growth inhibition [1] 91% | growth inhibition [4] 101%

CCN1CCC(N(Cc2ccc(-c3ccc(C(F)(F)F)cc3)cc2)C(=O)Cn2c(SCc3ccc(F)cc3)nc(=O)c3c2CCC3)CC1
inactive: inhibition [2] 46% | inhibition [3] 2% | outcome [5] | outcome [6] | outcome [7] | outcome [8]
active: growth inhibition [1] 96% | growth inhibition [4] 90%

Cc1ccc(N)cc1-c1nc(NC2CC(C)(C)NC(C)(C)C2)nc2c1ccc(=O)n2-c1c(F)cccc1F
inactive: growth inhibition [1] 1% | inhibition [2] 0% | inhibition [3] -5% | outcome [5] | outcome [6] | outcome [7] | outcome [8]
active: growth inhibition [4] 98%

O=C(CSc1nc2ccc([N+](=O)[O-])cc2s1)Nc1ccccc1-c1ccccc1
inactive: growth inhibition [1] 49% | inhibition [2] -1% | inhibition [3] 0% | outcome [5] | outcome [6] | outcome [7] | outcome [8]
active: growth inhibition [4] 80%

CN(C)Cc1ccc(-c2ccc3ccnc(N)c3c2)cc1
inactive: inhibition [2] 20% | inhibition [3] -1% | outcome [5] | outcome [6] | outcome [7] | outcome [8]
active: growth inhibition [1] 100% | growth inhibition [4] 100%

Cn1c(-c2ccccc2)cc2c3c(N)nc(N)nc3ccc21
active: growth inhibition [4] 100%
inactive: growth inhibition [1] 30% | inhibition [2] 27% | inhibition [3] -2% | outcome [5] | outcome [6] | outcome [7] | outcome [8]

Cc1cccc2[nH]c(-c3ccc(-c4cccc(NC(=O)C(=O)c5cccn5C)c4)cc3)nc12
active: growth inhibition [4] 98%
inactive: growth inhibition [1] 17% | inhibition [2] 30% | inhibition [3] 3% | outcome [5] | outcome [6] | outcome [7] | outcome [8]

CCOc1ccccc1C(=O)Nc1cccc(-c2nc3ncccn3c2C)c1
inactive: inhibition [2] 0% | inhibition [3] -6% | outcome [5] | outcome [6] | outcome [7] | outcome [8]
active: growth inhibition [1] 88% | growth inhibition [4] 92%

CCCC(C)NC[C@@H](O)[C@H](Cc1ccccc1)NC(=O)c1cc(NCC)cc(N2CCCCS2(=O)=O)c1 (stereo partly drawn)
inactive: inhibition [2] -4% | inhibition [3] -2% | outcome [5] | outcome [6] | outcome [7] | outcome [8]
active: growth inhibition [1] 98% | growth inhibition [4] 101%

Cc1cccc2[nH]c(-c3cccc(-c4ccc(NC(=O)Nc5ccc(Cl)c(Cl)c5)cc4)c3)nc12
active: growth inhibition [1] 83% | inhibition [2] 53% | growth inhibition [4] 102%
inactive: inhibition [3] 7% | outcome [5] | outcome [6] | outcome [7] | outcome [8]

CS(=O)(=O)NCCCNCc1ccc(-c2ccc(-c3nc4ccc(F)cc4[nH]3)cc2)cc1
active: growth inhibition [1] 97% | growth inhibition [4] 100%
inactive: inhibition [2] 17% | inhibition [3] -1% | outcome [5] | outcome [6] | outcome [7] | outcome [8]

FC(F)(F)Oc1ccc(-c2cnc3ccc(NCc4ccncc4)nn23)cc1
inactive: inhibition [2] 19% | inhibition [3] -3% | outcome [5] | outcome [6] | outcome [7] | outcome [8]
active: growth inhibition [1] 54% | growth inhibition [4] 97%

C=CCc1ccc(C[C@H](NC(=O)OC(C)(C)C)C(=O)OC)cc1
inactive: inhibition [3] 4% | outcome [5] | outcome [6] | outcome [7] | outcome [8]
active: growth inhibition [1] 98% | inhibition [2] 77% | growth inhibition [4] 98%

Cc1nc2nc(N)nc(N)c2c(C)c1Cc1ccc(O)cc1
inactive: growth inhibition [1] 0% | inhibition [3] 1% | outcome [5] | outcome [6] | outcome [7] | outcome [8]
active: inhibition [2] 64% | growth inhibition [4] 94%

COc1cc(Nc2ncnc3cc(OC)c(OC)cc23)cc([N+](=O)[O-])c1
inactive: growth inhibition [1] 6% | inhibition [2] 8% | inhibition [3] 8% | outcome [5] | outcome [6] | outcome [7] | outcome [8]
active: growth inhibition [4] 97%

COc1ccc(Nc2ccnc3cc4ccccc4cc23)cc1
inactive: inhibition [2] 32% | inhibition [3] 3% | outcome [5] | outcome [6] | outcome [7] | outcome [8]
active: growth inhibition [1] 73% | growth inhibition [4] 101%

CC1CCCC(Nc2noc(-c3sccc3Br)n2)C1 (stereo not drawn)
active: growth inhibition [1] 99% | growth inhibition [4] 102%
inactive: inhibition [2] 7% | inhibition [3] 0% | outcome [5] | outcome [6] | outcome [7] | outcome [8]

COc1ccc(C2CC(c3ccccc3)=NN2C(=O)c2ccc(Br)o2)cc1 (stereo not drawn)
active: growth inhibition [4] 96%
inactive: growth inhibition [1] 45% | inhibition [2] 6% | inhibition [3] -6% | outcome [5] | outcome [6] | outcome [7] | outcome [8]

CC1=C(C(=O)Nc2cc3cn[nH]c3cc2F)C(c2ccc(Cl)c(NS(C)(=O)=O)c2)CC(=O)N1 (stereo not drawn)
inactive: inhibition [2] 2% | inhibition [3] -1% | outcome [5] | outcome [6] | outcome [7] | outcome [8]
active: growth inhibition [1] 98% | growth inhibition [4] 88%

CCCCCC(C)NC[C@@H](O)[C@H](Cc1ccccc1)NC(=O)c1cc(NCC)cc(N2CCCCS2(=O)=O)c1 (stereo partly drawn)
active: growth inhibition [1] 79% | growth inhibition [4] 98%
inactive: inhibition [2] 3% | inhibition [3] 0% | outcome [5] | outcome [6] | outcome [7] | outcome [8]

FC(F)(F)c1ccc(N2CCCN(Cc3cccc(-c4ccccc4CNCc4ccc5c(c4)OCO5)c3)CC2)nc1
active: growth inhibition [4] 87%
inactive: growth inhibition [1] 11% | inhibition [2] 23% | inhibition [3] 3% | outcome [5] | outcome [6] | outcome [7] | outcome [8]

O=C(NCc1ccc(Cl)c(Cl)c1)c1ccc(C2CCCN(Cc3ccc4nc[nH]c4c3)C2)cc1 (stereo not drawn)
active: growth inhibition [1] 83% | growth inhibition [4] 100%
inactive: inhibition [2] 9% | inhibition [3] 3% | outcome [5] | outcome [6] | outcome [7] | outcome [8]

COc1ccc(C(=O)Nc2ccc(-c3ccc([N+](=O)[O-])cc3)cc2)cc1CCCN(C)C
active: growth inhibition [4] 98%
inactive: growth inhibition [1] 9% | inhibition [2] 20% | inhibition [3] 1% | outcome [5] | outcome [6] | outcome [7] | outcome [8]

CC(C)C(C(=O)n1cc2c(ccc3nc(N)nc(N)c32)n1)C(C)C
inactive: growth inhibition [1] 49% | inhibition [3] -6% | outcome [5] | outcome [6] | outcome [7] | outcome [8]
active: inhibition [2] 58% | growth inhibition [4] 98%

O=C(Nc1ccc(SC(F)(F)F)cc1)Nc1ccnc2ccccc12
inactive: growth inhibition [1] 42% | inhibition [2] 26% | inhibition [3] -2% | outcome [5] | outcome [6] | outcome [7] | outcome [8]
active: growth inhibition [4] 95%

O=c1cc(NCCCNC2CCCc3c2cc(Cl)c(Cl)c3Cl)[nH]c2ccccc12 (stereo not drawn)
inactive: inhibition [2] 6% | inhibition [3] -10% | outcome [5] | outcome [6] | outcome [7] | outcome [8]
active: growth inhibition [1] 64% | growth inhibition [4] 100%

COc1cccc(Nc2nc(C)cc(Nc3cccc(C#N)c3)n2)c1
inactive: inhibition [2] -2% | inhibition [3] -3% | outcome [5] | outcome [6] | outcome [7] | outcome [8]
active: growth inhibition [1] 92% | growth inhibition [4] 101%

O=C(/C=C/c1ccc(Cl)c(Cl)c1)NCCCCCCN1CCCN(C(=O)Nc2cccc(C(F)(F)F)c2)CC1
active: growth inhibition [4] 95%
inactive: growth inhibition [1] 0% | inhibition [2] 25% | inhibition [3] -3% | outcome [5] | outcome [6] | outcome [7] | outcome [8]

CCOC(=O)c1ccc(NC(=O)N[C@@H](Cc2ccccc2)C(=O)NC2CCN(Cc3ccc(O)cc3)C2)cc1 (stereo partly drawn)
inactive: growth inhibition [1] 2% | inhibition [2] 7% | inhibition [3] -6% | outcome [5] | outcome [6] | outcome [7] | outcome [8]
active: growth inhibition [4] 95%
